# Results taken from the supplement of paper PMC10849652.
# The full data set covers some 7,900 targets. This sample favours those with a hit. About 0.6% of all pairs of compound and target were hits. Values without a mark were called inactive.
# Columns and labels:
# Experiment in all cases: log2 fold change, soluble protein after heating vs DMSO (PISA); higher = thermal stabilisation; K562 cells, 10 uM, 30 min; active = over 0.2 and 3.5 SD of the protein, either way, in both replicates (recomputed)
# erlotinib = compound: C#Cc1cccc(Nc2ncnc3cc(OCCOC)c(OCCOC)cc23)c1 [erlotinib]
# In short: (§1)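 K562 cells (2×10^6 cells/mL) were treated with 10 μM compound for 30 min, and aliquots were heated for 3 min over 48°C-58°C. Pooled aliquots were extracted in PBS with 0.5% NP-40 at 4°C, and the supernatant after 21,000xg for 90 min was measured by TMTpro 16plex LC-MS/MS with channel sums equalised. Reported thermal stability, relative to control samples and from duplicates, is a log2 fold change.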
# [1] = compound: C/C(=N\NC(=O)C1=CC(=CC=C1)S(=O)(=O)N2CCOCC2)/C3=C(C=CC(=C3)Cl)O
# In short: as §1
# [2] = compound: C1=CC(=C(C=C1Cl)C2=NC3=NC=CN=C3C(=N2)NC4=CC=NC=C4)F
# In short: as §1
# [3] = compound: C1=CC(=CC=C1C2=NC3=C(N2)C=C(C=C3)C(=O)N)OC4=CC=C(C=C4)Cl
# In short: as §1
# [4] = compound: C1=CC2=C(C=CC(=C2)/C=C\3/C(=O)NC(=NCC4=CC=CS4)S3)N=C1
# In short: as §1
# [5] = compound: C1=CC2=NC=CN=C2C=C1/C=C/3\C(=O)NC(=O)S3
# In short: as §1
# [6] = compound: C1=CC=C(C=C1)C2=NC(=C(N2)C3=CC=NC=C3)C4=CC(=C(C=C4)Cl)O
# In short: as §1
# [7] = compound: C1=CC=C2C(=C1)C3=NNC4=CC=CC(=C43)C2=O
# In short: as §1
# [8] = compound: C1CCN(C1)C(=O)NC2=CC=CC(=C2)NC3=NC=C(C(=N3)NCCC4=CN=CN4)Br
# In short: as §1
# [9] = compound: C1CN(CCC1(CC2=CC=C(C=C2)Cl)N)C3=NC=NC4=C3C=CN4
# In short: as §1
# UniProt Q14653, sequence (Q14653 whole entry, looked up): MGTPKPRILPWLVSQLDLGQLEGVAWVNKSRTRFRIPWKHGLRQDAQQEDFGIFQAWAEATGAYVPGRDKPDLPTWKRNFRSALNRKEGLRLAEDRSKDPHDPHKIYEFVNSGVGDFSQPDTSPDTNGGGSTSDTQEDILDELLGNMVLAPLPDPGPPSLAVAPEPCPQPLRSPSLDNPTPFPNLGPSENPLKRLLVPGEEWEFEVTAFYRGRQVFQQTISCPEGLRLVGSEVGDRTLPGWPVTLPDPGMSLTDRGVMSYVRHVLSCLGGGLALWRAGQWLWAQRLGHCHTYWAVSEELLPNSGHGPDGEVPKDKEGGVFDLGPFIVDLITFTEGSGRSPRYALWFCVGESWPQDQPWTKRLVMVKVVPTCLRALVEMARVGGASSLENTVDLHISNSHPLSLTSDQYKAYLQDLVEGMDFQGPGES
# UniProt O95372, sequence (O95372 whole entry, looked up): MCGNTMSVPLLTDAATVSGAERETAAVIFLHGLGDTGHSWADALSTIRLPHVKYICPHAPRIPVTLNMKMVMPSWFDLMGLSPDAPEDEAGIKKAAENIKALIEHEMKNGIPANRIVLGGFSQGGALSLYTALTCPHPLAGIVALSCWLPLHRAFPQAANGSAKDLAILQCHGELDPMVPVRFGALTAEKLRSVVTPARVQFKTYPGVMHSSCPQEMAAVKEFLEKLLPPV
# UniProt O15066, sequence (O15066 whole entry, looked up): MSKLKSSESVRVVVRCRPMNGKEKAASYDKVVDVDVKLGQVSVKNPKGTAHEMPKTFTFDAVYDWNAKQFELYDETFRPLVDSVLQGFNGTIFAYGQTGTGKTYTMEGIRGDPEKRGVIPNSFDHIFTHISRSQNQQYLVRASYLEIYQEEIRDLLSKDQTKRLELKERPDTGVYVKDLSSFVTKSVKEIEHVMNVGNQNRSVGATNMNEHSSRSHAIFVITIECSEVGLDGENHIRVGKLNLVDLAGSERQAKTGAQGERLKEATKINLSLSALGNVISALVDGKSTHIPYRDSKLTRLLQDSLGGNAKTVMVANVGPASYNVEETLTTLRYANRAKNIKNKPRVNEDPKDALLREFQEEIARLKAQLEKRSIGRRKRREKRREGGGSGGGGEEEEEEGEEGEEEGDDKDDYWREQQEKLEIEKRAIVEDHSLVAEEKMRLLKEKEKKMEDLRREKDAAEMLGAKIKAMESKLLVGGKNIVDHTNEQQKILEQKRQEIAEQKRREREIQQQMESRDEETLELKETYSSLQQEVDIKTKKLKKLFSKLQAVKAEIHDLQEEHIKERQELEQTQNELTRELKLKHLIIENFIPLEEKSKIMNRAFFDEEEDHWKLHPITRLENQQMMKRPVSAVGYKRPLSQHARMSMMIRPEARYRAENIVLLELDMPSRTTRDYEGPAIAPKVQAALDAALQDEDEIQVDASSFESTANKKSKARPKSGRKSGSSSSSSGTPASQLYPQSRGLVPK
# UniProt Q9UI26, sequence (Q9UI26 whole entry, looked up): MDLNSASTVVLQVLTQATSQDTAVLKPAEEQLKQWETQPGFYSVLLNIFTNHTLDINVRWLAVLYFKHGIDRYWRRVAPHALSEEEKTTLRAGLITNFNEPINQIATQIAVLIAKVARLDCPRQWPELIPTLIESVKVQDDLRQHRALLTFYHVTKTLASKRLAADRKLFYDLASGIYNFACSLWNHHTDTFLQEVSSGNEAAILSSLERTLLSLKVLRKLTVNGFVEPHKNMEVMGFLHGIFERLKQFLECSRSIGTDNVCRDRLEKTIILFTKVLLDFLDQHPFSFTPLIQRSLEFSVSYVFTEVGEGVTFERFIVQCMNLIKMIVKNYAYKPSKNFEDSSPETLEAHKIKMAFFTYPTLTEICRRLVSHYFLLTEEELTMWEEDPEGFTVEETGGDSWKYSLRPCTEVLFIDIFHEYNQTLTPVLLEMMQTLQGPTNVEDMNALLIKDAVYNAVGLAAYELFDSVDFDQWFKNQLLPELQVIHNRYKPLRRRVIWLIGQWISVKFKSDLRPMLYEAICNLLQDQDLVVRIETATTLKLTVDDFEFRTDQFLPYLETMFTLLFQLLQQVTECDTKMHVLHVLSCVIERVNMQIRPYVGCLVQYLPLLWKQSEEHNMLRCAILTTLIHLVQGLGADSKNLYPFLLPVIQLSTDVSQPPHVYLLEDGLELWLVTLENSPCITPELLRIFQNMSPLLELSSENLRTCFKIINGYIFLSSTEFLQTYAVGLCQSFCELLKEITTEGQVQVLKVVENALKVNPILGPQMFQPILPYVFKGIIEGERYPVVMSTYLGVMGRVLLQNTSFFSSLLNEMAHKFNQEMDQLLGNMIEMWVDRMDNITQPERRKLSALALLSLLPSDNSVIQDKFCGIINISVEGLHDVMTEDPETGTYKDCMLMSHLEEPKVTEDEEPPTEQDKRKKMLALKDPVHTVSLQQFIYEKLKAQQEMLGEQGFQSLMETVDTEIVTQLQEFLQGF
# UniProt Q9BPX6, sequence (Q9BPX6 whole entry, looked up): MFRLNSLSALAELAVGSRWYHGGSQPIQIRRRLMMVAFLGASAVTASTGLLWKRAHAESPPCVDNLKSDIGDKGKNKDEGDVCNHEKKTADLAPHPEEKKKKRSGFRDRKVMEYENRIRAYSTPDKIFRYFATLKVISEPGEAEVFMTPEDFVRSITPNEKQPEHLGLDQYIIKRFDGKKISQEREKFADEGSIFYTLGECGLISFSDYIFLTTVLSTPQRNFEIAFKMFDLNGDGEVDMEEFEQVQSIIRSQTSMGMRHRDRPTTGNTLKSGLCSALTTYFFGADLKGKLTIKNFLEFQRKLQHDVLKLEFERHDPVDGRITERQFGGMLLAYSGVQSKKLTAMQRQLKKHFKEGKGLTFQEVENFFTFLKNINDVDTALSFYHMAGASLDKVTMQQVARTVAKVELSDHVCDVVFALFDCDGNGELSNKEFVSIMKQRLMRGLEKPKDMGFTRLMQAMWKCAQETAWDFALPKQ
# UniProt Q14145, sequence (Q14145 whole entry, looked up): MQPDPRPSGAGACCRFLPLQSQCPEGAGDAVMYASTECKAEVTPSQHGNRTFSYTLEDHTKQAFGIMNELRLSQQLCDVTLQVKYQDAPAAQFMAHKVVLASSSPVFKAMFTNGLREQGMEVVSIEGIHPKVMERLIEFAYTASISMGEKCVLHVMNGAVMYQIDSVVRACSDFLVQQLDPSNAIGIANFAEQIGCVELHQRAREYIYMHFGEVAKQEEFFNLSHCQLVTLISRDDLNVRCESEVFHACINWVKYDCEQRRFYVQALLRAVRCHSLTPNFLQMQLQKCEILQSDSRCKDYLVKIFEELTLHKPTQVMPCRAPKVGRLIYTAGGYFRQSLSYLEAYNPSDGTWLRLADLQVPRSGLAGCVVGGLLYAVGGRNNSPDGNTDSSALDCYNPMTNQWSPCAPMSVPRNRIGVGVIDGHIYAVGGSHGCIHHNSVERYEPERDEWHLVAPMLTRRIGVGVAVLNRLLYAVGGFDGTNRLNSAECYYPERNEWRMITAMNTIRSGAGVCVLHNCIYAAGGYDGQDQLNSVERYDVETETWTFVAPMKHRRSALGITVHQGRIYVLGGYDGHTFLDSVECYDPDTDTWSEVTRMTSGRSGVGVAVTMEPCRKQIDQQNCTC
# UniProt Q13257, sequence (Q13257 whole entry, looked up): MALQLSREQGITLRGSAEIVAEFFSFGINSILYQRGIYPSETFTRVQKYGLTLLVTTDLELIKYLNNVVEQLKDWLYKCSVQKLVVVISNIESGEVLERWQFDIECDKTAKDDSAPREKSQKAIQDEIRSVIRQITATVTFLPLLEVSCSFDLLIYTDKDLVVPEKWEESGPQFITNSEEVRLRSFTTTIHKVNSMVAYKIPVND
# UniProt Q9H3F6, sequence (Q9H3F6 whole entry, looked up): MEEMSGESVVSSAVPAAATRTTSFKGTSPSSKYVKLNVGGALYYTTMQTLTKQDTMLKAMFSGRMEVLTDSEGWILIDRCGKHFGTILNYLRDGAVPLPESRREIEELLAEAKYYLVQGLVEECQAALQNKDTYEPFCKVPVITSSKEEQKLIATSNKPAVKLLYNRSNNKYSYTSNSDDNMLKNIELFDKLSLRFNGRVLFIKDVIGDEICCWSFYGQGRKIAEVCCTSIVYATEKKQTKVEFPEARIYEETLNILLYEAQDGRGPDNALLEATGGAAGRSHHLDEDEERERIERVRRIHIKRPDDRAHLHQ
# UniProt Q16539, sequence (Q16539 whole entry, looked up): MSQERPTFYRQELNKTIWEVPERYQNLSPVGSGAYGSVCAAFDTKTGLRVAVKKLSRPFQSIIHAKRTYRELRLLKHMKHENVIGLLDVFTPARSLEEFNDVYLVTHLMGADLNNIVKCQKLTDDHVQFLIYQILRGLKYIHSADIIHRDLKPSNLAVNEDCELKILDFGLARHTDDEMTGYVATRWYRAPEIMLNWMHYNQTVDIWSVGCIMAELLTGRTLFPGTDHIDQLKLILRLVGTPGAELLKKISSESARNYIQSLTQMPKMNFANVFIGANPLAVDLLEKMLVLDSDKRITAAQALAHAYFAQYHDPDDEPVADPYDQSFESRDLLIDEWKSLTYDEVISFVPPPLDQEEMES
Target,log2 fold change (erlotinib),log2 fold change [1],log2 fold change [2],log2 fold change [3],log2 fold change [4],log2 fold change [5],log2 fold change [6],log2 fold change [7],log2 fold change [8],log2 fold change [9]
LTO1 (UniProt Q8WV07),-0.095,0.072,0.032,0.059,0.002,0.089,-0.035,-0.052,-0.032,0.169
LRRFIP1 (UniProt Q32MZ4),0.072,-0.045,-0.027,0.018,-0.01,0.052,-0.024,-0.042,0.056,0.041
MICU1 isoform 3 (UniProt Q9BPX6),-0.02,-0.026,-0.022,0.002,-0.009,0.007,-0.054,0.008,0.013,-0.015
LEMD3 (UniProt Q9Y2U8),0.102,0.091,0.109,-0.007,0.003,-0.05,-0.01,0.169,-0.063,-0.029
MFSD5 isoform 2 (UniProt Q6N075),0.147,0.057,0.041,0.115,-0.061,0.038,-0.144,0.109,0.014,0.034
KMT2C isoform 3 (UniProt Q8NEZ4),0.038,-0.032,0.006,0.012,0.078,0.021,-0.194,-0.056,0.003,0.018
KEAP1 (UniProt Q14145),-0.015,-0.031,0.025,-0.021,0.025,0.159,-0.098,0.023,-0.045,-0.034
KIF3A (UniProt Q9Y496),-0.222,-0.06,-0.069,-0.122,-0.049,0.034,-0.062,-0.025,-0.011,-0.067
ILKAP (UniProt Q9H0C8),0.096,0.26,0.071,-0.02,0.126,0.011,0.022,0.088,-0.092,-0.076
MED16 (UniProt Q9Y2X0),-0.019,-0.085,0.065,-0.038,0.038,0.051,-0.067,-0.155,0.034,-0.046
KCTD10 (UniProt Q9H3F6),-0.041,0.159,-0.051,0.014,-0.021,0.049,-0.171,0.045,-0.027,-0.055
LARP4B (UniProt Q92615),-0.016,0.032,-0.042,0.017,-0.057,-0.03,0.063,-0.06,-0.013,-0.042
MAGEC2 (UniProt Q9UBF1),-0.026,0.024,-0.099,-0.018,-0.003,0.03,-0.011,-0.004,-0.022,0.051
IPO11 isoform 2 (UniProt Q9UI26),-0.063,0.066,0.074,0.013,0.016,0.038,0.011,-0.023,0.001,-0.009
KPNA6 (UniProt O60684),0.077,0.108,-0.068,-0.075,0.013,0.059,0.015,-0.119,0.017,-0.07
KLHL18 (UniProt O94889),-0.011,0,0.12,0.022,0.031,-0.02,-0.042,-0.085,-0.042,-0.026
MCL1 (UniProt Q07820),-0.225,0,-0.037,-0.01,-0.057,0.027,-0.121,-0.161,-0.039,0
MAD2L1 (UniProt Q13257),-0.01,0.056,0.029,-0.052,0.033,0.056,-0.009,0.007,0.01,-0.032
KIF13A (UniProt Q9H1H9),0.065,-0.026,-0.031,0.017,0.056,-0.009,-0.027,-0.055,-0.043,0.072
MAP4 (UniProt E7EVA0),0,-0.093,-0.219,0.063,-0.087,0.058,-0.086,-0.003,0.034,-0.053
MAP3K4 isoform 2 (UniProt Q9Y6R4),-0.027,0.019,0.036,-0.023,0.039,-0.017,-0.023,-0.031,0.034,0.07
LBR (UniProt Q14739),0.009,0.122,0.043,-0.016,0.029,0.034,0.059,-0.002,0.037,0.21
LYPLA2 (UniProt O95372),-0.008,0.021,0.345 (active),-0.01,0.081,0.097,0.14,-0.016,-0.084,-0.122
MAGEA9 (UniProt P43362),0.05,0.032,0.001,0.076,-0.07,0.074,-0.021,-0.058,-0.191,0.018
MAPK14 isoform 2 (UniProt Q16539),0.313,-0.051,0.936 (active),-0.136,0.01,-0.013,1 (active),0.207,0.021,-0.102
IL27RA (UniProt Q6UWB1),-0.082,0.04,-0.147,0.007,0.021,0.048,0.064,0.068,-0.011,0.075
MIER1 isoform 12 (UniProt Q8N108),0.399 (active),0.009,0.016,-0.031,0.024,0.014,0.001,0.02,-0.06,0.028
LPGAT1 (UniProt Q92604),-0.005,0.022,0.201,-0.274,0.183,0.098,-0.043,-0.025,0.017,0.115
IRF3 (UniProt Q14653),0.042,0.056,0.019,-0.022,0.046,-0.022,-0.036,0,-0.055,-0.008
KIF3B (UniProt O15066),-0.015,0.016,-0.015,-0.108,-0.02,0.004,-0.029,0.077,-0.101,-0.039
